Square brackets hold non-standard residues; d marks the D form. Peptide text beside a SMILES is read from it. * marks the point of attachment. ξ: configuration not given here. Cbz = O=C(OCc1ccccc1)*; ξK = NCCCCC(N)C(=O)O
experiment: Her2 expression decrease, cell viability multiplex – SKBR3 breast tumor cells, AlphaScreen, ATP viability, primary screen (AID 461); settings: SKBR3 Her2 protein level, 18-24 h, measured here: SKBR3 viability, ATP luminescence, at 10 µM;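 note: percent of carrier control wells set as 100% viability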

Q: Which viability does the source give for COC(=O)c1ccccc1NC(=O)CSc1nc2c(c(=O)n(C)c(=O)n2C)n1C here?
A: The viability was 86%.

Q: Which viability does the source give for CCCCOc1cccc(NC(=O)CSc2nccn2C)c1 here?
A: Its viability is 107%.

Q: With Cc1ccc(Nc2cc(-n3nc(C)cc3C)ncn2)cc1 as the compound, how does the viability read?
A: The viability was 96.5%.

Q: Which viability does the source give for COc1ccc(-n2c(SCC#N)nc3ccccc3c2=O)cc1 here?
A: The viability was 77%.

Q: For COc1cc2c(C)nc(C)c(C#N)c2cc1OC, which viability is on record?
A: Its viability is 111%.

Q: With CC1=C(C(=O)OCc2ccccc2)C(c2ccc(C)o2)C2=C(CCCC2=O)N1 (stereo not given) as the compound, how does the viability read?
A: Its viability is 72%.

Q: With C=CCNC(=O)c1cc(-c2ccccc2O)on1 as the compound, how does the viability read?
A: Its viability is 97%.

Q: Which viability does the source give for Cc1cc(NC(=O)CSc2nc3ccsc3c(=O)n2NC(=O)c2ccccc2)no1 here?
A: The viability was 94.5%.

Q: With O=C(NCc1ccco1)c1cnn2c(C(F)(F)F)cc(-c3ccco3)nc12 as the compound, how does the viability read?
A: Its viability is 86.5%.

Q: Which viability does the source give for Cc1ccc(-c2nnc3ccc(SCC(=O)NCc4ccco4)nn23)cc1 here?
A: The viability was 100%.

Q: Which viability does the source give for CCCc1cc(C(N)=O)c(NC(=O)c2ccco2)s1 here?
A: Its viability is 102%.

Q: Which viability does the source give for COc1ccc(CCNC(=O)c2ccncc2)cc1OC here?
A: The viability was 107%.

Q: Which viability does the source give for CCOC(=O)c1nnc(-c2ccccc2)o1 here?
A: Its viability is 101%.

Q: With Cc1ccc(S(=O)(=O)N2CCCC(C(=O)NC3=NCCS3)C2)cc1 (stereo not given) as the compound, how does the viability read?
A: The viability was 97.5%.

Q: Which viability does the source give for O=C1CCCC2=C1C(c1ccsc1)CC(=O)N2c1ccccc1 (stereo not given) here?
A: Its viability is 90.5%.

Q: With Cc1csc2nc(CSc3nc4ccccc4o3)c(Br)n12 as the compound, how does the viability read?
A: The viability was 84.5%.

Q: With CC(NC(=O)c1ccccc1NC(=O)c1ccco1)C(=O)O (stereo not given) as the compound, how does the viability read?
A: The viability was 106%.

Q: With CCC(=O)Nc1cc2nn(-c3ccccc3)nc2cc1Cl as the compound, how does the viability read?
A: The viability was 91%.

Q: With O=C(NC1CCCCC1)n1c(=O)oc2ccc(Cl)cc21 as the compound, how does the viability read?
A: The viability was 118%.

Q: With COc1ccc(OC)c(-c2nnc(SCC(=O)NC3CCCCC3)o2)c1 as the compound, how does the viability read?
A: Its viability is 93.5%.

Q: Which viability does the source give for O=C(O)CCCc1nc(-c2ccccc2)no1 here?
A: The viability was 91.5%.

Q: Which viability does the source give for COCCn1c(SCC(=O)Nc2cccc(OC)c2)nnc1-c1ccc(Cl)cc1 here?
A: Its viability is 98.5%.

Q: Which viability does the source give for CCN1C(=O)Cc2cc(S(=O)(=O)N3CCOCC3)ccc21 here?
A: Its viability is 105%.

Q: Which viability does the source give for O=C(Nc1cc(Cl)ccc1Cl)c1noc2c1CCCC2 here?
A: The viability was 87.5%.

Q: Which viability does the source give for CCCCn1c(SCC(=O)Nc2ccc(OC)cc2)nc2ccc(N3CCOCC3)cc2c1=O here?
A: The viability was 94.5%.

Q: For Cc1ccc(C(=O)N2CCN(C(=O)c3ccc(C)c(C)c3)C(C)C2)cc1C (stereo not given), which viability is on record?
A: Its viability is 84.5%.

Q: With COc1ccc(C2CC(c3ccccc3)Nc3nc(NC(=O)c4cccs4)nn32)cc1 (stereo not given) as the compound, how does the viability read?
A: Its viability is 81.5%.

Q: Which viability does the source give for CC1(CC(=O)O)C(=O)N=C2C=CC=CN21 (stereo not given) here?
A: The viability was 93%.

Q: For COC(=O)C(CCCCNC(=O)OCc1ccccc1)NC(=O)CN (stereo not given) (H-Gly-[ξK](Cbz)-OMe), which viability is on record?
A: Its viability is 109%.

Q: For Fc1ccc(C(c2nnnn2Cc2ccco2)N2CCN(C3CCCCC3)CC2)cc1 (stereo not given), which viability is on record?
A: Its viability is 67%.

Q: For COc1ccccc1-c1cn[nH]c(=S)n1, which viability is on record?
A: The viability was 101%.

Q: For CCOC(=O)C1CCCN(C(=O)c2ccc(CS(=O)(=O)Cc3ccccc3C)o2)C1 (stereo not given), which viability is on record?
A: The viability was 94.5%.

Q: With O=c1c2[nH]c3ccccc3c2ncn1CCCn1ccnc1 as the compound, how does the viability read?
A: The viability was 92%.

Q: With COc1ccc(S(=O)(=O)N2CCN(C3CCCCCCC3)CC2)cc1 as the compound, how does the viability read?
A: Its viability is 87.5%.

Q: Which viability does the source give for O=C(CCn1c(=S)[nH]c2ccccc2c1=O)NCC1CCCO1 (stereo not given) here?
A: The viability was 118%.

Q: Which viability does the source give for CCC(=O)Nc1ccc(NC(=O)c2cccc(OC)c2)nc1 here?
A: Its viability is 94%.

Q: With CN(Cc1ccccc1)C(=O)c1ccc2c(c1)OCO2 as the compound, how does the viability read?
A: Its viability is 101%.

Q: Which viability does the source give for O=C(O)CC1SC(=Nc2cccc(C(F)(F)F)c2)NC1=O (stereo not given) here?
A: The viability was 111%.

Q: Which viability does the source give for CCOC(=O)C1=C(C)N=c2s/c(=C\c3cccn3C)c(=O)n2C1c1cccc(OC)c1OC (stereo not given) here?
A: Its viability is 89%.

Q: For CC(=O)c1cccc(NC(=O)N2CCCc3ccccc32)c1, which viability is on record?
A: The viability was 105%.
